PvdQ acylase – P. aeruginosa PvdQ acylase inhibitors, primary screen, biochemical, fluorescence, plate reader and imaging, single point; 0.063% of 340,000 active; PvdQ acylase [Pseudomonas aeruginosa LESB58]; inhibition, % at 10 µM; purified PvdQ acylase; in the data active means inhibition above about 30%, passing the limit was not always enough;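 further: 0% = vehicle neutral wells and 100% = reference inhibitor wells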
OPRM1-OPRD1 inv – inverse agonists of MOR-DOR heterodimerization, primary screen, cell-based, luminescence | Mu-type opioid receptor (Homo sapiens) + Delta-type opioid receptor (Homo sapiens), … | cell-based MOR-DOR heterodimer luminescence, inverse agonism | inhibition, % at 9.3 µM | 0.21% of 340,000 active; in the data active means inhibition above about 22%, passing the limit was not always enough;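 further: 0% = cells with DMSO and 100% = wells without cells with DMSO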
HTR5A ag ctr – HTR5A agonists in luminescence cell assay, primary screen, counter-screen for OPRM1-OPRD1 heterodimer agonist project, full-deck HTS; activation, % at 9.3 µM; 5-hydroxytryptamine receptor 5A (Homo sapiens), P47898; AID 504692, 2011; 0.61% of 340,000 active; cell-based; in the data active means activation mostly above about 9.5%, no sharp cut-off; inactive means mostly below about 7.6%;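 further: 0% = cells with vehicle only and 100% = reference agonist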
HTR5A inv ag – HTR5A inverse agonists in luminescence cell assay, primary screen, counter-screen for OPRM1-OPRD1 heterodimer inverse agonist project, full-deck HTS; 5-hydroxytryptamine receptor 5A (Homo sapiens), P47898; HTR5A cell line, inverse agonism; inhibition, % at 9.3 µM; 0.083% of 340,000 active; AID 504634, 2011; in the data active means inhibition mostly above about 23%, no sharp cut-off; inactive means mostly below about 18%;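 further: 0% = cells with DMSO and 100% = no-cell wells with DMSO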
MOR-DOR ag-1 – agonists of OPRM1-OPRD1 heterodimerization, primary screen, cell-based, luminescence; Mu-type opioid receptor (Homo sapiens) + Delta-type opioid receptor (Homo sapiens), …; cells; activation, % at 9.3 µM; 0.3% of 340,000 active; AID 504326, 2011;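 further: 0% = vehicle-treated cells and 100% = reference agonist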
Yeast superoxide – reduction of superoxide in aged yeast, primary screen, HTS | 0.18% of 330,000 active | S. cerevisiae aged cells, superoxide DHE fluorescence; stronger effect = lower value | superoxide response (% of plate mean), % at 10 µM;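 active means superoxide response under a set limit, about three screen SD below normal, cut at about 65% in these data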;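 further: yeast aged for seven days with compound at 30 °C before DHE staining; 100% = average MFI of all compound-treated wells on the plate with controls excluded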
MOR-DOR ag-2 – OPRM1-OPRD1 heterodimerization promoters, counter-screen for HTR5A agonist project, cell-based, luminescence | activation, % at 9.3 µM | AID 504913, 2011 | shares compounds with HTR5A ag ctr | U2OS counter-screen cells, complementation luminescence, 3 h | 13% of 800 active
HTR5A ag confirm – HTR5A agonists, retest of hits, confirmation, cell-based, luminescence; 17% of 800 active; shares compounds with HTR5A ag ctr; HTR5A agonist cell assay; AID 504915, 2011; activation, % at 9.3 µM; in the data active means activation above about 17%;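 further: 0% = cells with vehicle only and 100% = full reference agonist response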
* marks the source's active call; other numbers are inactive results. Rows were chosen to be rich in hits. Some 1.3% of all compounds tested hit in one or more screens of this group. Unless noted, no stated cut-off is given here; in the data, active means activation above about 18%; inactive means the rest.

How did CC12CCC(=O)CC1CCC1C2C(=O)CC2(C)C1CCC2(C)O (stereo unspecified) do in these assays?
PvdQ acylase: -17; OPRM1-OPRD1 inv: 12; HTR5A ag ctr: -3; HTR5A inv ag: 11; MOR-DOR ag-1: -2

What do the screens show for `CCOC(=O)c1c(C)n(Cc2ccccc2)c2ccc(OCC(O)CNC(C)(C)C)cc12` (stereo unspecified)?
PvdQ acylase: -9; OPRM1-OPRD1 inv: 13; HTR5A ag ctr: 1; HTR5A inv ag: -5; MOR-DOR ag-1: -3; Yeast superoxide: 109

Results for COc1ccc2[nH]cc(CCN=C(N)N)c2c1 ?
PvdQ acylase: 8; OPRM1-OPRD1 inv: 0; HTR5A ag ctr: 6; HTR5A inv ag: -15; MOR-DOR ag-1: 0; Yeast superoxide: 105

Results for CC(C)c1ccc(NC(=O)CSc2nnc(OC(=O)N(C)C)n2C2CC2)cc1 ?
PvdQ acylase: -17; OPRM1-OPRD1 inv: 12; HTR5A ag ctr: 2; HTR5A inv ag: 2; MOR-DOR ag-1: -2; Yeast superoxide: 107

What do the screens show for `Fc1ccccc1CNCCc1c[nH]c2ccccc12`?
PvdQ acylase: -16; OPRM1-OPRD1 inv: 9; HTR5A ag ctr: 25*; HTR5A inv ag: -88; MOR-DOR ag-1: -2; Yeast superoxide: 98; MOR-DOR ag-2: 2; HTR5A ag confirm: 39*

What do the screens show for `C1CC2OC2CC1C1CO1` (stereo unspecified)?
PvdQ acylase: -7; OPRM1-OPRD1 inv: 14; HTR5A ag ctr: 6; HTR5A inv ag: -24; MOR-DOR ag-1: -3; Yeast superoxide: 117

Results for CCCCc1ccc2[nH]cc(CCN)c2c1 ?
PvdQ acylase: -9; OPRM1-OPRD1 inv: -31; HTR5A ag ctr: 97*; HTR5A inv ag: -231; MOR-DOR ag-1: 5; Yeast superoxide: 88; MOR-DOR ag-2: -2; HTR5A ag confirm: -7

What do the screens show for `COc1nc2ccccc2nc1N1CCN(C)CC1`?
PvdQ acylase: -12; OPRM1-OPRD1 inv: 7; HTR5A ag ctr: 20*; HTR5A inv ag: -79; MOR-DOR ag-1: -1; Yeast superoxide: 109; MOR-DOR ag-2: 4; HTR5A ag confirm: 6

What do the screens show for `CN1CC=C(c2c[nH]c3ccccc23)CC1`?
PvdQ acylase: 1; OPRM1-OPRD1 inv: 6; HTR5A ag ctr: 23*; HTR5A inv ag: -70; MOR-DOR ag-1: -1; Yeast superoxide: 108; MOR-DOR ag-2: -2; HTR5A ag confirm: -1

What do the screens show for `COCC(=O)N1Cc2ccccc2-n2nncc2C1`?
PvdQ acylase: -8; OPRM1-OPRD1 inv: 16; HTR5A ag ctr: -2; HTR5A inv ag: 9; MOR-DOR ag-1: -4

Results for Cn1c(O)c(/C=C2\N=c3ccccc3=C2CCNC(=S)NC2CC2)c(=O)n(C)c1=O ?
PvdQ acylase: 2; OPRM1-OPRD1 inv: -31; HTR5A ag ctr: 3; HTR5A inv ag: -16; MOR-DOR ag-1: 6; Yeast superoxide: 90

What do the screens show for `NCCc1c[nH]c2ccc(OCc3ccccc3)cc12`?
PvdQ acylase: 2; OPRM1-OPRD1 inv: 0; HTR5A ag ctr: 33*; HTR5A inv ag: -86; MOR-DOR ag-1: 0; Yeast superoxide: 98; MOR-DOR ag-2: 0; HTR5A ag confirm: 1

What do the screens show for `COC(=O)C1=C(c2ccc3ccccc3c2)C[C@@H]2CC[C@H]1N2C(=O)N1CCC(C)CC1`?
PvdQ acylase: -7; OPRM1-OPRD1 inv: -46; HTR5A ag ctr: 3; HTR5A inv ag: -30; MOR-DOR ag-1: 8; Yeast superoxide: 104

How did Fc1ccc(CNCCc2c[nH]c3ccccc23)cc1 do in these assays?
PvdQ acylase: -5; OPRM1-OPRD1 inv: 14; HTR5A ag ctr: 5; HTR5A inv ag: -13; MOR-DOR ag-1: -3; Yeast superoxide: 91

How did CCCN(CCC)C1CCc2ccc(O)cc2C1 (stereo unspecified) do in these assays?
PvdQ acylase: -9; OPRM1-OPRD1 inv: -9; HTR5A ag ctr: 35*; HTR5A inv ag: -139; MOR-DOR ag-1: 2; Yeast superoxide: 96; MOR-DOR ag-2: 31*; HTR5A ag confirm: 1

Results for CCCN(CCC)C1CCc2cccc(O)c2C1 (stereo unspecified) ?
PvdQ acylase: 3; OPRM1-OPRD1 inv: 10; HTR5A ag ctr: 46*; HTR5A inv ag: -146; MOR-DOR ag-1: -2; Yeast superoxide: 114; MOR-DOR ag-2: 1; HTR5A ag confirm: 56*

High-throughput results: PubChem BioAssay, several laboratories
